From PubChem BioAssay (NCI)
The panel holds about 83,000 compounds, 20% with a hit somewhere; the sample as a whole holds those more often.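 Cells were grown in 96-well plates and exposed to the test compound at a single concentration for 48 hours; results are reported as percent growth, with values below 10 considered active.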 Activity calls are given as the source filed them.

Columns and labels:
Test in all cases: NCI-60 one-dose screen, 48 h (100 = growth as untreated, 0 = no growth, -100 = all killed)
Settings in all cases: 10 µM unless noted
[1] = system: EKVX NSCLC
[2] = system: SN12C renal
[3] = system: UO-31 renal
[4] = system: TK-10 renal
[5] = system: ACHN renal
[6] = system: A498 renal
[7] = system: CCRF-CEM leukemia
[8] = system: CAKI-1 renal
[9] = system: MOLT-4 leukemia

Measured: growth

N#Cc1c(NN)n(C2OC(CO)C(O)C2O)c2ncnc(N)c12 (configuration not stated)
inactive: [2] 16.1% | [4] 11.2%
active: [1] -0.0983% | [3] -23.5% | [5] 7.45% | [6] -17.8% | [7] -22.3%

COCCn1c(Nc2ccc(C(=O)NO)cc2)nc2ccccc21
inactive: [1] 56.5% | [2] 66.3% | [3] 50.3% | [4] 26.7% | [5] 57.1% | [8] 47.3% | [6] 84.2% | [7] 48.5% | [9] 33.4%

O=C1OCC2=C1C(c1ccc(Cl)c(Cl)c1)c1cc3c(cc1N2CCO)CCC3 (configuration not stated)
active: [6] -0.897%
inactive: [1] 40.2% | [2] 31.4% | [3] 26.3% | [4] 50.7% | [5] 32.8% | [8] 35.7% | [7] 10.6% | [9] 18.9%

CC(=O)OC1Oc2ccccc2-c2oc3nc(=N)n(C)c-3cc21 (configuration not stated)
inactive: [1] 122% | [2] 108% | [3] 88.6% | [4] 155% | [5] 110% | [6] 138% | [7] 77%

COc1ccc(C(=O)c2cc(C)c(OC)c(C)c2)cc1OC(=O)CCl
active: [7] 8.68%
inactive: [1] 44.9% | [2] 31.4% | [3] 45.8% | [4] 62.6% | [5] 21.4% | [6] 44.1%

C=C1NC(=O)C(C(C)CC)NC(=O)C2CSCC(NC(=O)CCC(=O)O)C(=O)NC(Cc3ccccc3)C(=O)NC(C)C(=O)NC(CC(C)CC)C(=O)NC(C(=O)NC(Cc3ccccc3)C(=O)N3CCCC3C(=O)N2)C(C)OC(=O)C(CO)NC(=O)C(C(O)COC)N(C)C(=O)C(C(C)C)NC(=O)C(CC(C)CC)NC1=O (configuration not stated)
active: [6] -11.8% [6 µM]
inactive: [1] 30.4% [6 µM] | [2] 31.4% [6 µM] | [3] 57.4% [6 µM] | [4] 60.2% [6 µM] | [5] 37.4% [6 µM] | [8] 33.1% [6 µM] | [7] 18.6% [6 µM] | [9] 16.9% [6 µM]

Nc1cc2nc3ccccc3oc-2cc1=O
inactive: [1] 61% | [4] 173% | [5] 53.3% | [7] 94%
active: [2] -48.8% | [3] -40.2% | [6] -7.02%

ClCc1cccc(CSc2ncnc3c2ncn3Cc2cccc(CCl)c2)c1
active: [2] 2.77% | [7] 3.41% | [9] 5.6%
inactive: [1] 92.9% | [3] 40.6% | [4] 48.4% | [5] 70.1% | [8] 96.4% | [6] 76.2%

Cc1ccccc1CNc1ncnc2[nH]ncc12
inactive: [1] 71.6% | [2] 112% | [3] 37% | [4] 83.8% | [5] 87.2% | [8] 69% | [6] 93.9% | [7] 146%
active: [9] -58.2%

CCCc1n(Cc2ccc3ccccc3n2)cc[n+]1Cc1ccc2ccccc2n1
inactive: [1] 58.1% | [3] 86.5% | [4] 62.1% | [5] 98.1% | [6] 35.4% | [7] 36.2%
active: [2] 9.65%

O=C1c2ccccc2C(=O)c2c1oc1ccc3ccccc3c21
inactive: [1] 72.6% | [2] 83.2% | [3] 61% | [4] 169% | [5] 79.4% | [8] 90.3% | [6] 88.5% | [7] 94.8% | [9] 104%

CCOc1cccc(/C=N/NC(=O)c2ccc(Nc3ccnc(C(F)(F)F)c3)cc2)c1O
inactive: [1] 15.2% | [2] 40.7% | [4] 28.4% | [8] 13.8% | [9] 31.2%
active: [3] -11% | [5] 3.84% | [6] -2.13% | [7] -30.8%

C[C@@H]1C[C@H](N)C[C@H](c2ccncc2NC(=O)c2ccc(F)c(-c3c(F)cccc3F)n2)C1
inactive: [1] 74.9% | [2] 58.2% | [3] 25.3% | [4] 67.6% | [5] 60.5% | [8] 27.7% | [6] 35.9%
active: [9] 9.29%

O=C(O)Cn1ccc2ccccc21
inactive: [1] 102% | [2] 113% | [3] 76.4% | [4] 153% | [5] 99.9% | [6] 110% | [7] 98.4%

COc1cc(Cn2c(-c3ccccc3)cc3c2-c2oncc2CC3)cc(OC)c1OC
active: [3] 4.35% | [8] 0% | [6] 2.81%
inactive: [1] 38.3% | [2] 49.3% | [4] 47.1% | [5] 48.2% | [7] 16.9% | [9] 14.1%

CCOC(=O)C(=CNc1ccccc1Cl)C(=O)OCC
inactive: [1] 106% | [2] 101% | [3] 89.1% | [4] 99.3% | [5] 79.2% | [7] 85.8%
active: [6] 5.74%

COC(=O)C1(C)COP(=O)(NC23CC4CC(CC(C4)C2)C3)OC1 (configuration not stated)
inactive: [1] 98.4% | [2] 113% | [3] 87.2% | [4] 96.7% | [5] 103% | [8] 103% | [6] 103% | [7] 98.2% | [9] 109%

COc1ccc(NC(=O)/C=C/c2ccc(Cl)c(Cl)c2)cn1
inactive: [1] 83.7% | [2] 88.9% | [3] 74.1% | [4] 78.3% | [5] 93.4% | [8] 59.3% | [6] 65.6% | [7] 32.9% | [9] 44.4%

CC1(C)C(N(O)C(=O)Nc2ccc(Cl)cc2)N(c2ccc(Cl)cc2)C(=O)N1CC(=O)N/N=C/C=C/c1ccc([N+](=O)[O-])o1 (configuration not stated)
inactive: [1] 29.8% | [3] 12.8% | [8] 68%
active: [2] -21.4% | [4] 4.58% | [5] 9.18% | [9] -21.5%

O=C(Nc1ccccc1)C(CCCCN1C(=O)c2ccccc2C1=O)N1C(=O)c2ccccc2C1=O (configuration not stated)
inactive: [1] 105% | [2] 102% | [3] 84.3% | [4] 105% | [5] 103% | [8] 105% | [6] 99.1% | [7] 100% | [9] 96.5%

Cc1ccccc1N1C(c2ccccc2)=NNC12C=CC(=O)c1c(O)cccc12 (configuration not stated)
inactive: [1] 79.7% | [2] 62.2% | [3] 57.5% | [4] 116% | [5] 81.7% | [8] 96.9% | [6] 76.4% | [7] 119% | [9] 101%

O=C(C(=O)c1cccnc1)c1cccnc1
inactive: [1] 110% | [2] 107% | [3] 105% | [4] 158% | [5] 110% | [6] 55.6% | [7] 120%

CC(OC(=O)Nc1cccc(Cl)c1)C(=O)O (configuration not stated)
inactive: [1] 103% | [2] 92.7% | [3] 90.7% | [4] 102% | [5] 97.4% | [6] 23.2% | [7] 101%

CC(=O)Nc1ccc(Cl)cc1Cl
inactive: [1] 89.9% | [2] 101% | [3] 76.2% | [4] 112% | [5] 106% | [8] 73.4% | [6] 116% | [7] 145% | [9] 71.3%

Cc1nc2c(-c3cnc(N)nc3)nc(N3CCOCC3)nc2n1C(C)C
active: [1] 9.04% | [3] -12.1% | [4] -33% | [5] 2.76% | [8] 0.604% | [6] -39.2% | [9] 6.75%
inactive: [2] 12.8%

CCCc1n(Cc2ccc3ccccc3n2)cc[n+]1Cc1ccc2ccccc2c1
inactive: [1] 41.6% | [3] 73.8% | [5] 81.7%
active: [2] -0.216% | [4] -4.74% | [6] -3.21% | [7] 9.37% | [9] -1.31%

Cc1cc(O)ccc1C1=NN(c2ccc(S(N)(=O)=O)cc2)C(=O)CC1
active: [6] -2.97%
inactive: [1] 52.6% | [2] 70.7% | [3] 65.4% | [4] 114% | [5] 77.6% | [7] 46.2%

C=C(C)c1ccc(/C=N/NC(N)=S)cc1
inactive: [2] 93.3% | [3] 78.6% | [4] 103% | [5] 93.2% | [6] 98.4% | [7] 64% | [9] 75.3%
active: [1] 7.97%

N#Cc1c(N)n(C2OC(CO)C(O)C2O)c2ncnc(N)c12 (configuration not stated)
active: [1] -20.3% | [2] 6.49% | [3] -42.1% | [4] -9.6% | [5] 8.86% | [7] -45.1%
